According to ChEMBL document CHEMBL1157539, “Thousands of chemical starting points for antimalarial lead identification” (Nature, 2010):

Columns and labels:
Format in all cases: functional
Plasmodium falciparum [1] = assay: GSK_TCMDC: Inhibition of Plasmodium falciparum 3D7 in whole red blood cells, using parasite LDH activity as an index of growth. Test compounds present at 2uM
Plasmodium falciparum [2] = assay: GSK_TCMDC: Inhibition of Plasmodium falciparum Dd2 in whole red blood cells, using parasite LDH activity as an index of growth. Test compounds present at 2uM
HepG2 = assay: GSK_TCMDC: Percent inhibition of human HepG2 cell line. Test compounds present at 10uM.

| SMILES | Inhibition (Plasmodium falciparum [1]) [%] | Inhibition (Plasmodium falciparum [2]) [%] | Inhibition (HepG2) [%] |
| --- | --- | --- | --- |
| Fc1cccc2sc(Nc3nc(-c4ccccn4)cs3)nc12 | 95 | 97 | 30 |
| COc1cccc(C(=O)Nc2ccc(Nc3nc(C)cc(N(C)C)n3)cc2)c1OC | 90 | 9 | 0 |
| CC1(C)CCC(C)(C)c2c1ccc(C1CCN(CCCCNC(=O)c3ccc(-c4ccc(C#N)cc4)cc3)CC1)c2O | 100 | 85 | 81 |
| CS(=O)(=O)c1ccc(CNCc2ccc(-c3ccc(-c4nc5cc(C(F)(F)F)ccc5[nH]4)s3)cc2)cc1.O=C(O)C(F)(F)F | 100 | 98 | 49 |
| Cc1cc(Nc2ccc(C)c(Cl)c2)n2nc(C(F)(F)F)nc2n1 | 98 | 97 | 2 |
| O=C(NCCCc1ccccc1)c1ccc(O)c(-c2cc(Cl)cc(Cl)c2)c1 | 99 | 98 | 0 |
| Cc1cccc2nc(-c3ccc(-c4ccc(CN5CCN(c6ccc(C#N)cn6)CC5)cc4)s3)[nH]c12.O=C(O)C(F)(F)F | 98 | 44 | 10 |
| CC(=O)N/N=C/[C@H](CCc1ccccc1)NC(=O)[C@H](CC(C)C)NC(=O)c1cccc(OCCN2CCOCC2)c1 | 94 | 78 | 13 |
| NCC1CCCN1Cc1cccc(-c2ccc(-c3nc4cc(C(F)(F)F)ccc4[nH]3)cc2)c1.O=C(O)C(F)(F)F (centres undefined) | 100 | 95 | 20 |
| O=C(O)C(F)(F)F.c1cc(CNC2CCCC2)cc(-c2ccc(CNc3ccc4ncccc4c3)cc2)c1 | 98 | 24 | 32 |
| COc1ccc(CCn2c(=N)c(C(=O)NCc3cccnc3)cc3c(=O)n4ccccc4nc32)cc1 | 98 | 5 | 16 |
| CN1CCC(NCc2ccc(-c3cccc(S(=O)(=O)NCC4CCCO4)c3)cc2)CC1.O=C(O)C(F)(F)F (centres undefined) | 90 | 0 | 8 |
| CCOC(=O)C1=C(C)NC(C)=C(C(=O)OCC)C1(C(=O)OCc1ccccc1)c1cccc(C(F)(F)F)c1 | 88 | 60 | 0 |
| O=C(CSc1nccn1C1CCCCC1)Nc1cc(C(F)(F)F)ccc1Cl | 96 | 95 | 2 |
| CC(C)C[C@H](NC(=O)[C@H](Cc1ccccc1)N(C[C@H](Cc1ccccc1)NC(=O)OC(C)(C)C)C(=O)C(F)(F)F)C(=O)NC1CCN(Cc2ccccc2)CC1 | 92 | 82 | 13 |
| CN(C)Cc1c(O)ccc2[nH]c(-c3ccc(F)cc3F)nc12 | 99 | 17 | 4 |
| COc1ccc(-c2ccc(NC(=O)c3ccc(C#N)cc3)cc2)cc1CN1CCCN(C)CC1.O=C(O)C(F)(F)F | 99 | 75 | 27 |
| CCNc1cc(C(=O)N[C@@H](Cc2ccccc2)[C@H](O)CNCc2cc(OC)cc(OC)c2)cc(N2CCCS2(=O)=O)c1.Cl | 99 | 86 | 0 |
| COc1ccc2nc(N)nc(C)c2c1 | 90 | 1 | 5 |
| COc1cccc(NC(=O)Cn2c(C)c(C(=O)C(F)(F)F)c3ccccc32)c1 | 97 | 94 | 2 |
| O=C(c1cccc(Cl)c1)N1CCN(c2ccc([N+](=O)[O-])c(NC3CC3)c2)CC1 | 100 | 79 | 11 |
| Cc1csc(NC(=O)c2cn(-c3ccccc3)nc2-c2cccs2)n1 | 95 | 12 | 0 |
| CC(C)C(=O)NC(Nc1ccc([N+](=O)[O-])cc1)C(Cl)(Cl)Cl (centres undefined) | 97 | 84 | 7 |
| Cc1cc2nc(-c3ccc(C(=O)NCc4ccc(Cl)c(Cl)c4)cc3)[nH]c2cc1C | 96 | 83 | 6 |
| Cc1cnc(C[S+]([O-])c2nc3cc(C(F)(F)F)ccc3[nH]2)cc1OCc1ccccc1 (centres undefined) | 93 | 76 | 0 |
| O=c1cc(-c2ccc3ccccc3c2)[nH]c2ccccc12 | 81 | 44 | 25 |
| C=CCOC(=O)N1CCC(CNCc2ccc(-c3ccc(-c4nc5cc(C(F)(F)F)ccc5[nH]4)cc3)cc2)C1.O=C(O)C(F)(F)F (centres undefined) | 100 | 98 | 44 |
| COc1ccc2nccc(N/N=C/c3ccc([N+](=O)[O-])cc3)c2c1 | 100 | 68 | 9 |
